Reference: the supplement of paper PMC10849652
The full data set covers some 7,900 targets. This sample favours those with a hit. About 0.6% of all pairs of compound and target were hits. Unmarked numbers belong to inactive results.

Tests used:
Assay in all cases: log2 fold change, soluble protein after heating vs DMSO (PISA); higher = thermal stabilisation; K562 cells, 10 uM, 30 min; active = over 0.2 and 3.5 SD of the protein, either way, in both replicates (recomputed)
saracatinib = compound: CN1CCN(CCOc2cc(OC3CCOCC3)c3c(Nc4c(Cl)ccc5c4OCO5)ncnc3c2)CC1 [saracatinib]
Procedure, shortened: (§1)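 K562 cells at 2×10^6 cells/mL were treated with 10 μM compound for 30 min. Aliquots were heated for 3 min across 48°C-58°C, pooled, and extracted in PBS with 0.5% NP-40 at 4°C; soluble protein was the supernatant after 21,000xg for 90 min. Soluble protein was quantified by TMTpro 16plex LC-MS/MS with channel sums equalised, and reported as log2 fold change in thermal stability against DMSO controls, with values from duplicates.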

sotrastaurin = compound: CN1CCN(c2nc(C3=C(c4c[nH]c5ccccc45)C(=O)NC3=O)c3ccccc3n2)CC1 [sotrastaurin]
Procedure, shortened: as §1

alvocidib = compound: CN1CC[C@H](c2c(O)cc(O)c3c(=O)cc(-c4ccccc4Cl)oc23)[C@H](O)C1 [alvocidib]
Procedure, shortened: as §1

Tubastatin A = compound: CN1CCc2c(c3ccccc3n2Cc2ccc(C(=O)NO)cc2)C1 [Tubastatin A]
Procedure, shortened: as §1

[1] = compound: CNC(=O)C1=CC=CC=C1NC2=NC(=NC=C2Cl)NC3=C(C=C(C=C3)N4CCOCC4)OC
Procedure, shortened: as §1

defactinib = compound: CNC(=O)c1ccc(Nc2ncc(C(F)(F)F)c(NCc3nccnc3N(C)S(C)(=O)=O)n2)cc1 [defactinib]
Procedure, shortened: as §1

rucaparib = compound: CNCc1ccc(-c2[nH]c3cc(F)cc4c3c2CCNC4=O)cc1 [rucaparib]
Procedure, shortened: as §1

[2] = compound: CNc1nc(-c2ccc3c(N)n[nH]c3c2)cc(N2C[C@@H](C(=O)NC3CCCCC3)CC[C@H]2C)n1
Procedure, shortened: as §1

encorafenib = compound: COC(=O)N[C@@H](C)CNc1nccc(-c2cn(C(C)C)nc2-c2cc(Cl)cc(NS(C)(=O)=O)c2F)n1 [encorafenib]
Procedure, shortened: as §1

[3] = compound: COC(=O)[C@H](CCSC)NC(=O)C1=C(C=C(C=C1)NC[C@H](CS)N)C2=CC=CC=C2
Procedure, shortened: as §1

Chain of UniProt Q9NZN8 (Q9NZN8 whole entry, looked up): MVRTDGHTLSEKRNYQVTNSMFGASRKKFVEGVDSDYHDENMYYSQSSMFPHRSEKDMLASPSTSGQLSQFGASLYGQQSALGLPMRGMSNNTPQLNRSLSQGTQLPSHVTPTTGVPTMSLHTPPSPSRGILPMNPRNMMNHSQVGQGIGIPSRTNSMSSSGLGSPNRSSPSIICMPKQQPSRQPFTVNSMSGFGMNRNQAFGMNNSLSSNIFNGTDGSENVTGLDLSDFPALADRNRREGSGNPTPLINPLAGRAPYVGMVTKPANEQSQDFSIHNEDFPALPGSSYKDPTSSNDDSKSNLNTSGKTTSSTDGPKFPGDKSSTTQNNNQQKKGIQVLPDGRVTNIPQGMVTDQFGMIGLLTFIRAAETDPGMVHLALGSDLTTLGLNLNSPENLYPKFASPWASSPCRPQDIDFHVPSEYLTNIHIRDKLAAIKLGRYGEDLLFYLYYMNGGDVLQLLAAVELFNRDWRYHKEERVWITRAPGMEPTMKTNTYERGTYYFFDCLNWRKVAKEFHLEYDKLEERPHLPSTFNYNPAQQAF
Chain of UniProt Q5T6V5 (Q5T6V5 whole entry, looked up): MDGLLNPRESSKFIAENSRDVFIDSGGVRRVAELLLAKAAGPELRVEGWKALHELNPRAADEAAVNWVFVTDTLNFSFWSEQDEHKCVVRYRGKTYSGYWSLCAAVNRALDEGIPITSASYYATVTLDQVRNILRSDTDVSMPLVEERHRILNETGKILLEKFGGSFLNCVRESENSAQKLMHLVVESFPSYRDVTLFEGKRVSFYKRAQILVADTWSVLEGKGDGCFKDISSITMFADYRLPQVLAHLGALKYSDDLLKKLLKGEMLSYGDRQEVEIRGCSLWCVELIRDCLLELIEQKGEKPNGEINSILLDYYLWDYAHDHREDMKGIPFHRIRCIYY
Chain of UniProt O14578 (O14578 whole entry, looked up): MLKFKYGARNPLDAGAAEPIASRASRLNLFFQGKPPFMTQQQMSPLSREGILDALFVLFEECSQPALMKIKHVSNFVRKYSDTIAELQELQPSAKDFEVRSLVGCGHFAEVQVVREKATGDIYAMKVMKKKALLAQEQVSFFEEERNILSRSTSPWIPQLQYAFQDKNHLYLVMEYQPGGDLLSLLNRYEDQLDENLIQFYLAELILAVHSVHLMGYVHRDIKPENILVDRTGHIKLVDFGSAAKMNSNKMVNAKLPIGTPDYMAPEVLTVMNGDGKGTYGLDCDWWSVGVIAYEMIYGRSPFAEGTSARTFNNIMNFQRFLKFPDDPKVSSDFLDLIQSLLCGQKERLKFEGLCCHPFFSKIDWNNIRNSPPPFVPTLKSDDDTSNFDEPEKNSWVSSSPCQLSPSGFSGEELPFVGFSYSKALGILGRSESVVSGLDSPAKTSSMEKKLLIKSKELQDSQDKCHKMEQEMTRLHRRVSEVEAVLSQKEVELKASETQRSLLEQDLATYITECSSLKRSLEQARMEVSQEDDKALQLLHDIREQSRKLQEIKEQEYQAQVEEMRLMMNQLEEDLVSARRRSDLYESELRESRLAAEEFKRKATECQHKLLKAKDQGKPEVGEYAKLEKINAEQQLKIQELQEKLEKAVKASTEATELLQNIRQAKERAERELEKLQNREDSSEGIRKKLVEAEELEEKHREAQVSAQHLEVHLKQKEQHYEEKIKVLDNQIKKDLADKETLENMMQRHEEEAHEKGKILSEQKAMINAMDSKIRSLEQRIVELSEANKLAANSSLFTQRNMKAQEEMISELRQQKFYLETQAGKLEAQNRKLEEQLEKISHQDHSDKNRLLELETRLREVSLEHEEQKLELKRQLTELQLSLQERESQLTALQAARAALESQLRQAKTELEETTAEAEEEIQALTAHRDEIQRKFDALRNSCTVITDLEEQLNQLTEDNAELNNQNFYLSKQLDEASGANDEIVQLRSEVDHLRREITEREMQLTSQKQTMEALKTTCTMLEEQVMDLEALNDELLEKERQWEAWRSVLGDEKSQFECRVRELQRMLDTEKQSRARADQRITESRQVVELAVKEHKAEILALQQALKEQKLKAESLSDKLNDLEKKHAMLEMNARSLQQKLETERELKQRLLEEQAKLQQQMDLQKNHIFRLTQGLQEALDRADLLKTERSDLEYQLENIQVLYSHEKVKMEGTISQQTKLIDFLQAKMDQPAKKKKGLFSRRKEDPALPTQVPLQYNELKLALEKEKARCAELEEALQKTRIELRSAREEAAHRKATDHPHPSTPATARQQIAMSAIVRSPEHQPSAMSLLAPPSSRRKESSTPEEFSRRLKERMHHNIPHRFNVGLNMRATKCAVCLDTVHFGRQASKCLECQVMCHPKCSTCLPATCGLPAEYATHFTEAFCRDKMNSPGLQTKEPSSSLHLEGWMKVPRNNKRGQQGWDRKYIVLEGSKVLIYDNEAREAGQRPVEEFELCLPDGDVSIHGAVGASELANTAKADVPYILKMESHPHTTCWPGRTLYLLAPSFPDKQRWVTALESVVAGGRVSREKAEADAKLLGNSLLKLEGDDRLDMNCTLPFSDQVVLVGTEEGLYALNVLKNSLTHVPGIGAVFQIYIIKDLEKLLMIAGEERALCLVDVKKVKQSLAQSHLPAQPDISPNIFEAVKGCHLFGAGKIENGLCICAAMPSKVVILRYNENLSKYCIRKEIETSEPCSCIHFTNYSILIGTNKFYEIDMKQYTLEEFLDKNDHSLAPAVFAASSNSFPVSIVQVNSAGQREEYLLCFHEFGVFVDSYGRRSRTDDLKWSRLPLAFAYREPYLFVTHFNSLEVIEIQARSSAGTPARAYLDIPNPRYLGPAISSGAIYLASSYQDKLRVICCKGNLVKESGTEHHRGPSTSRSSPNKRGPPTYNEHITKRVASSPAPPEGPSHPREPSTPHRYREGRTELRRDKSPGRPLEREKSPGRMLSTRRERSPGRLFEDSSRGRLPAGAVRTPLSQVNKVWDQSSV
Chain of UniProt Q9Y2V0 (Q9Y2V0 whole entry, looked up): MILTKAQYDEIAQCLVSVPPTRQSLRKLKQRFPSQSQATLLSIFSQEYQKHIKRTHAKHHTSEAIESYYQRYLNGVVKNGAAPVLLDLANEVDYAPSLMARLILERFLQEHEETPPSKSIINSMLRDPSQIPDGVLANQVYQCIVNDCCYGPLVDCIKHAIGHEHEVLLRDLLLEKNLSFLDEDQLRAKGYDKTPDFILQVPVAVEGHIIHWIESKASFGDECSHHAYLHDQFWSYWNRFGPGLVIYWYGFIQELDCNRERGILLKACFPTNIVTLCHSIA
Chain of UniProt P23786 (P23786 whole entry, looked up): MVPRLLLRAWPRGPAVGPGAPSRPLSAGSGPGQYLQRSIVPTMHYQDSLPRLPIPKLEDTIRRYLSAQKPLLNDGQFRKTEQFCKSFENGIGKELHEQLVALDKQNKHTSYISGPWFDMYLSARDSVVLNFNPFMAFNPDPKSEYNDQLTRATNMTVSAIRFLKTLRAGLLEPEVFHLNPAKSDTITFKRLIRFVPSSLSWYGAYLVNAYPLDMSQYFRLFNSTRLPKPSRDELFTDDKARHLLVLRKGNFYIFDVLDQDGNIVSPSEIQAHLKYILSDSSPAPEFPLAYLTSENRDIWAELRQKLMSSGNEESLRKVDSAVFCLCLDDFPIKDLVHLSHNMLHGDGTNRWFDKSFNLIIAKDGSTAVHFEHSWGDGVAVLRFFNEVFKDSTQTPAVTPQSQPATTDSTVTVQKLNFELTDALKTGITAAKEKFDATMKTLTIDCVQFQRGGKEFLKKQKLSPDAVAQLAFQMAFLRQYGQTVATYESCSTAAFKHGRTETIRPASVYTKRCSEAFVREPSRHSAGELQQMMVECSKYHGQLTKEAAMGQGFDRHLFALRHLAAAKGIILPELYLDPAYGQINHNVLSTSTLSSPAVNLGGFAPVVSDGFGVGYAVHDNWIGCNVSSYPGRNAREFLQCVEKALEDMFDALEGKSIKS
Chain of UniProt P55060 (P55060 whole entry, looked up): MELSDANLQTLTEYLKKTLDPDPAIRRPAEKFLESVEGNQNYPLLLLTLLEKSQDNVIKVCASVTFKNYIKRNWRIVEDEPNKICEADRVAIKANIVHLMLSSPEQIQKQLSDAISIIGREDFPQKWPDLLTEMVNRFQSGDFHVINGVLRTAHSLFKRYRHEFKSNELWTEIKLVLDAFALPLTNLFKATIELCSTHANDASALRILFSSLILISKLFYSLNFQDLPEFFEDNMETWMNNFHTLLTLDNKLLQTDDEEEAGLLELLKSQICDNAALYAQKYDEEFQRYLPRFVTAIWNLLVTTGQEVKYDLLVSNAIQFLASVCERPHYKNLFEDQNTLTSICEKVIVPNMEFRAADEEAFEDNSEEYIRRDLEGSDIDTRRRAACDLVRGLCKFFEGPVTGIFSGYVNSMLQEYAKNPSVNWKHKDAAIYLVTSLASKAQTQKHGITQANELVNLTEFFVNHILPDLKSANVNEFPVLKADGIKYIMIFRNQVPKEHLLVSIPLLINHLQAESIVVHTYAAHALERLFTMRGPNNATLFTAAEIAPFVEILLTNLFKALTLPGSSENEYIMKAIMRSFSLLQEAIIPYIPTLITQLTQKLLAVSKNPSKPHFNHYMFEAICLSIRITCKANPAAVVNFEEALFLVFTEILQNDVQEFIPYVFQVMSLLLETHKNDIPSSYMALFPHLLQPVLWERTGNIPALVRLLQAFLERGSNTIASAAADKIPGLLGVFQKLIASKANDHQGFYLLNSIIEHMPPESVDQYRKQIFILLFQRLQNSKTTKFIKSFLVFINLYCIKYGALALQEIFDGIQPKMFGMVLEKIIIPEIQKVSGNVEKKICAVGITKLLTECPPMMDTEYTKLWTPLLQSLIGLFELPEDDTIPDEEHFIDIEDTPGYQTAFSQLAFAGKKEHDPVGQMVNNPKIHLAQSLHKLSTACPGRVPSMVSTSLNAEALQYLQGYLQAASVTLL
Chain of UniProt P24311 (P24311 whole entry, looked up): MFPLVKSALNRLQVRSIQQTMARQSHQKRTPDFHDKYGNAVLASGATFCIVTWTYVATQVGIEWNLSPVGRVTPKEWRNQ
Chain of UniProt Q9NRR8 (Q9NRR8 whole entry, looked up): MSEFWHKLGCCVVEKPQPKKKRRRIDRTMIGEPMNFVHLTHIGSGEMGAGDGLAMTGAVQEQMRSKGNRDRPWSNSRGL

Target	log2 fold change (saracatinib)	log2 fold change (sotrastaurin)	log2 fold change (alvocidib)	log2 fold change (Tubastatin A)	log2 fold change [1]	log2 fold change (defactinib)	log2 fold change (rucaparib)	log2 fold change [2]	log2 fold change (encorafenib)	log2 fold change [3]
CIT isoform 4 (UniProt O14578)	-0.044	-0.033	0.001	0.074	0.054	-0.034	-0.202	-0.055	-0.025	-0.001
CLCN7 (UniProt P51798)	0.004	-0.112	0.007	-0.071	0.044	0.025	-0.052	-0.156	0.151	-0.04
CHD3 isoform 3 (UniProt Q12873)	-0.067	-0.312	-0.12	0.096	-0.029	-0.253	0.134	-0.024	0.136	-0.087
COPS8 (UniProt Q99627)	-0.013	-0.052	-0.071	-0.025	-0.039	-0.03	-0.015	0.018	0.011	-0.021
C9orf64 (UniProt Q5T6V5)	-0.053	-0.124	-0.177	0.036	-0.04	-0.067	0.377 (active)	-0.018	0.047	0.016
COX7B (UniProt P24311)	0.174	0.058	0.026	-0.087	0.059	0	-0.02	-0.049	-0.036	-0.073
C4A (UniProt P0C0L4)	0.108	0.268	0.052	-0.039	-0.021	0.072	-0.075	-0.188	-0.047	-0.039
CD151 (UniProt P48509)	0.045	0.116	-0.049	-0.012	0.092	-0.065	-0.097	0.03	0.031	0.001
CBS (UniProt P35520)	-0.009	0.011	-0.035	-0.069	-0.021	0.003	-0.061	-0.03	-0.001	-0.013
CES2 isoform 4 (UniProt O00748)	0.04	0.196	0.065	0.115	0.247	-0.164	0.3	0.218	-0.145	0.044
CLPTM1L (UniProt Q96KA5)	0.11	-0.013	0.008	-0.008	-0.057	-0.042	-0.011	-0.099	0.021	0.043
C15orf41 (UniProt Q9Y2V0)	0.009	0.042	-0.042	0.011	-0.137	-0.008	0.081	-0.017	0.01	0.079
CNOT2 (UniProt Q9NZN8)	-0.044	0.007	-0.071	-0.005	-0.006	-0.024	0.052	0	0.012	-0.021
CERT isoform 3 (UniProt Q9Y5P4)	0.033	0.014	0.002	-0.105	0.131	-0.097	-0.009	0.116	-0.015	0.047
CDK19 (UniProt Q9BWU1)	0.006	0.035	0.585 (active)	-0.104	-0.209	0.046	0.345	0.03	-0.086	-0.005
CLUH (UniProt O75153)	-0.032	-0.141	-0.006	0.033	-0.049	-0.04	0.239	0.133	-0.044	-0.046

Target	log2 fold change (saracatinib)	log2 fold change (sotrastaurin)	log2 fold change (alvocidib)	log2 fold change (Tubastatin A)	log2 fold change [1]	log2 fold change (defactinib)	log2 fold change (rucaparib)	log2 fold change [2]	log2 fold change (encorafenib)	log2 fold change [3]
CHCHD2 (UniProt Q9Y6H1)	0	-0.031	0.027	-0.058	0.087	-0.002	-0.065	-0.049	-0.01	0.061
CKB (UniProt P12277)	-0.041	0.019	-0.089	-0.004	-0.016	-0.006	-0.059	0.043	0.015	-0.011
CDC26 (UniProt Q8NHZ8)	0.032	-0.022	0.026	0	-0.032	-0.11	0.112	-0.013	-0.051	-0.234
CCZ1 (UniProt P86791)	0.079	-0.003	-0.052	-0.016	0.012	-0.018	-0.006	-0.025	-0.01	-0.019
CDC42BPA isoform 6 (UniProt Q5VT25)	-0.093	-0.47 (active)	-0.688 (active)	0.022	-0.037	-0.183	0.088	-0.031	0.06	-0.064
CPT2 (UniProt P23786)	-0.089	-0.136	-0.062	0.032	0.147	-0.164	-0.096	0.363	-0.074	-0.057
COX20 isoform 2 (UniProt Q5RI15)	0.005	0.008	-0.025	-0.062	-0.028	-0.017	0.044	-0.025	-0.108	0.009
CD63 (UniProt P08962)	0.021	0.017	0.01	-0.005	0	-0.006	-0.018	-0.01	0.049	0.015
CCNT1 (UniProt O60563)	-0.005	-0.173	-0.221	0.075	-0.086	-0.213	0.044	0.043	0.163	0.002
COX15 (UniProt Q7KZN9)	0.071	0.004	-0.015	-0.009	-0.008	-0.003	-0.236 (active)	-0.017	0.023	0.002
CDC42SE1 (UniProt Q9NRR8)	0.074	-0.033	-0.019	-0.562 (active)	0.228	-0.041	0.087	0.01	-0.032	0.077
CSE1L (UniProt P55060)	0.032	-0.076	-0.069	-0.033	0.016	-0.092	-0.059	-0.057	0.022	-0.013
CHP1 (UniProt Q99653)	-0.09	0.068	-0.046	0.041	0.085	-0.006	0.068	-0.219	-0.016	0.021
COQ9 (UniProt O75208)	-0.009	-0.052	-0.041	-0.045	-0.047	-0.045	0.001	0.042	-0.013	-0.016
CALB1 (UniProt P05937)	0.033	0.008	0.034	-0.026	0.02	0.013	-0.07	-0.14	0.023	0.021
